High-throughput results (PubChem BioAssay)
Shown are actives, neighbours in structure and some others; about 0.81% of the full set was active somewhere.
COUP-TFII inh – NR2F2 transcriptional activity inhibitors, primary screen, cell-based, luciferase reporter, HEK293T, luminescence. COUP transcription factor 2 (Homo sapiens), P24468. HEK293T NGFI-A luciferase reporter. inhibition, % at 8.6 µM. 370,000 tested, 0.7% active;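 active = inhibition above a per-plate cutoff, mean inhibition of test wells between control levels plus 3 SD, cut at about 38% in these data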;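 note: cells cotransfected with COUP-TFII expression vector driving the NGFI-A reporter; 0% = median of COUP-TF2 test wells and 100% = reporter-only cells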
NCOA2 inhibitor – inhibition of GAL4-SRC2 driven luciferase reporter, primary screen, SRC2 inhibitor project, cell-based, luminescence; Nuclear receptor coactivator 2 (Homo sapiens), Q15596; HEK293 GAL4-SRC2 luciferase reporter; inhibition, % at 9 µM; 370,000 tested, 0.17% active; AID 651957, 2012;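 active = inhibition above the mean inhibition of all tested compounds plus 3 SD, set per campaign, cut at about 52% in these data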;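 note: 0% = DMSO treated cells and 100% = cells given Gossypol at 36 µM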
SRC3 inh – SRC3 coactivator transcriptional activity inhibitors, primary screen, cell-based, luminescence | Nuclear receptor coactivator 3 (Homo sapiens), Q9Y6Q9 | AID 588352, 2011 | HEK293 GAL4-SRC3 luciferase reporter | inhibition, % at 3.6 µM | 360,000 tested, 0.17% active;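 active = inhibition above a per-campaign cutoff, the mean of all compounds plus 3 SD, cut at about 60% in these data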;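 note: 0% = DMSO-treated cells and 100% = gossypol-treated cells at 36 µM; higher means less SRC3-driven luciferase light from the GAL4 reporter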
SRC1 inh – SRC1 coactivator transcriptional activity inhibitors, primary screen, cell-based, luminescence; HEK293 GAL4-SRC1 luciferase reporter; AID 588354, 2011; Nuclear receptor coactivator 1 (Homo sapiens), Q15788; inhibition, % at 3.6 µM; 360,000 tested, 0.12% active;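 active = inhibition above the campaign mean plus 3 SD, with each screening campaign given its own cutoff, cut at about 60% in these data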;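 note: 0% = DMSO treated cells and 100% = gossypol at 36 µM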
NR5A2 inv ag – LRH-1 (NR5A2) inverse agonists, primary screen, cell-based, luminescence, HEK293T, StAR-luciferase reporter; LRH-1 transfected, 24 h; inhibition, % at 3.6 µM; 360,000 tested, 0.13% active; AID 602396, 2012;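 active = inhibition above the mean inhibition of all tested compounds plus 3 SD, cut at about 73% in these data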;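 note: 0% = DMSO wells and 100% = reporter-only cells lacking LRH-1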
Gal4-VP16 ctr – Gal4-VP16 luciferase reporter inhibitors, counter-screen for COUP-TFII antagonist project, cell-based, luminescence, HEK293 | AID 687007, 2013 | shares compounds with COUP-TFII inh | inhibition, % at 8.5 µM | 2,500 tested, 25% active; in the data active = inhibition above about 13%
COUP-TFII conf – NR2F2 transcriptional activity inhibitors, confirmation, cell-based, luciferase reporter, HEK293, triplicate; shares compounds with COUP-TFII inh; HEK293 NGFI-A luciferase reporter, luminescence; inhibition, % at 8.5 µM; 2,500 tested, 45% active;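 active = mean inhibition over three repeats above a set limit taken from the earlier primary screen, cut at about 38% in these data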;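 note: 100% = cells given the luciferase reporter alone without the COUP-TF2 vector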
* = called active by the depositor; / = no result given.

SMILES	COUP-TFII inh	NCOA2 inhibitor	SRC3 inh	SRC1 inh	NR5A2 inv ag	Gal4-VP16 ctr	COUP-TFII conf
COc1ccc(C[C@H]2NC[C@H](O)[C@H]2OC(C)=O)cc1	89.3*	70.5*	92.7*	94.6*	102.1*	20.4*	83.5*
Cn1cccc1CN1CCN(C(=O)COc2ccccc2)CC1	-8.6	17.1	-4.1	-13.5	8.2	/	/
C[N+]1=C(N)NC2=C3CCCCC3ONC2C1 (stereo unspecified)	0.5	/	/	/	/	/	/
CCN(CC)C1=NC(=[N+](CC)CC)c2ccccc21	45.5*	31.2	26.8	40.2	55.1	12.2	52.3*
CC1CC(C)(O)CC(C(O)CC2CC(=O)NC(=O)C2)C1=O (stereo unspecified)	87.4*	72.3*	92.8*	94.4*	98.5*	5.4	75.2*
COc1ccc2c(c1OC)CN1CCc3cc4c(cc3[C@H]1C2)OCO4	/	/	1.9	5.7	-10.4	/	/
O=C(NC1CN2CCC1CC2)c1cc(-c2ccc(Cl)cc2)nc2ccccc12 (stereo unspecified)	-18.1	-14.9	/	/	/	/	/
OC1CN2CCC(O)C2C(O)C1O (stereo unspecified)	9.5	-4.4	/	/	/	/	/
CCOC(=O)C(c1c(O)c2ccccc2oc1=O)c1c(O)c2ccccc2oc1=O	-9.5	14.3	3.0	-3.0	-23.6	/	/
COc1ccc2[nH]c(C)c(CCNCc3cc(OC)c(OC)c(OC)c3)c2c1	12.6	2.4	7.7	4.2	11.7	/	/
CC(C)CC(NC(=O)CCCNC(=O)CCC(=O)OC1O[C@H]2OC3(C)CC[C@H]4[C@H](C)CCC(C1C)C24OO3)C(=O)O (stereo partly specified)	45.9*	22.6	72.7*	43.1	84.0*	-2.5	45.2*
Brc1ccc2c(c1)-n1nncc1CNC2	-23.1	-22.8	/	/	/	/	/
Cn1nc(-c2ccc(OCC(=O)N3CCN(Cc4ccccc4)CC3)cc2)c2ccccc2c1=O	54.9*	14.2	7.9	-3.3	37.6	6.1	36.1
CC12CCC3C(CCC4(O)CC(O)CCC34C=NO)C1(O)CCC2C1=COC(=O)C1 (stereo unspecified)	80.8*	42.5	88.9*	86.5*	99.0*	43.2*	68.9*
COc1ccc(CN2Cc3cnnn3-c3ccccc3C2C#N)cc1 (stereo unspecified)	59.0*	42.6	46.2	23.4	35.9	26.3*	13.2
O=C(Cc1c[nH]c2ccccc12)NNCc1ccc(N(CCCl)CCCl)cc1	16.0	-11.4	-16.4	2.7	0.5	/	/
C[C@H]1CC[C@@H]2[C@@H](C)[C@H]3[C@H](C[C@H]4[C@@H]5CC=C6C[C@@H](O[C@@H]7O[C@H](CO)[C@H](O)[C@H](O[C@@H]8O[C@H](CO)[C@@H](O)[C@H](O)[C@H]8O)[C@H]7O[C@@H]7O[C@@H](C)[C@H](O)[C@@H](O)[C@H]7O)CC[C@]6(C)[C@H]5CC[C@]34C)N2C1	-4.2	0.1	-11.3	8.1	-0.4	/	/
CN(c1ccc(OCC(=O)N2CCN(C/C=C/c3ccccc3)CC2)cc1)S(=O)(=O)c1cccs1	38.2*	-5.9	21.2	6.9	9.7	7.4	37.6*
O=c1[nH]c2ccccc2n1C1CCN(C(c2ccccc2OC(F)(F)F)c2nnnn2Cc2ccccc2)CC1 (stereo unspecified)	42.0*	33.1	37.0	33.7	-5.6	14.9*	27.7
O=[N+]([O-])c1nccn1CC(O)CN1CC1 (stereo unspecified)	7.5	22.7	-7.0	-6.4	5.8	/	/
CC12CCC(O)CC1CCC1C2CCC2(C)C(C3=CC(=O)OC3)CCC12O (stereo unspecified)	71.6*	46.9	83.9*	82.1*	98.7*	45.3*	71.6*
O=C(NCCN1CCC2(CC1)C(=O)NCN2c1ccccc1)c1cccc(F)c1	0.2	-3.0	/	/	/	/	/
COC(=O)C1=C(c2ccc(-c3ccccc3)c(F)c2)C[C@@H]2CC[C@H]1N2C(=O)N1CCC(O)CC1	25.1	-16.6	8.5	16.1	17.6	/	/
O=c1[nH]c(O)c(N=Nc2ccc3c(c2)OCCO3)c(=O)[nH]1	81.7*	58.5*	69.1*	66.7*	71.5	-5.6	64.2*
CC(=O)OC1CC(OC2C(O)CC(OC3C(O)CC(OC4CCC5(C)C(CCC6C5CCC5(C)C(C7=CC(=O)OC7)C(O)CC65O)C4)OC3C)OC2C)OC(C)C1OC1OC(CO)C(O)C(O)C1O (stereo unspecified)	73.9*	38.1	81.5*	84.4*	98.4*	35.6*	65.3*
SMILES	COUP-TFII inh	NCOA2 inhibitor	SRC3 inh	SRC1 inh	NR5A2 inv ag	Gal4-VP16 ctr	COUP-TFII conf
N#CC12CC(=O)N1Cc1cnnn1-c1ccccc12 (stereo unspecified)	7.9	-2.4	13.4	0.5	6.4	/	/
Cc1ccc2c(c1)C1C[N+](C)(CC(=O)c3ccc(Cl)cc3Cl)CCC1N2C(=O)c1ccc(F)cc1 (stereo unspecified)	-19.7	-17.8	-35.2	-26.2	-65.8	/	/
COCCNC(=O)N1[C@H]2CC[C@@H]1C(C(=O)OC)=C(c1ccc(-c3ccccc3)c(F)c1)C2	49.7*	18.5	26.4	21.1	25.4	3.5	32.4
CC(=O)C1=C(C)OC2=C(C(=O)CCC2)[C@@]12C(=O)N(C)c1ccccc12	-6.5	-0.5	/	/	/	/	/
CC(=O)OC1CC2(O)C3CCC4CC(O)CCC4(C)C3CCC2(C)C1C1=CC(=O)OC1 (stereo unspecified)	76.8*	50.4	87.6*	85.5*	99.0*	46.9*	71.9*
C[C@H](NC(=O)OCc1ccccc1)[P+](=O)O	-11.1	-0.8	/	/	/	/	/
COc1ccc(Cc2nccc3cc(OC)c(OC)cc23)cc1OC	39.7*	-11.2	4.3	9.9	35.7	-3.0	13.5
O=C1NC2C(=CC(O)C(O)C2O)c2cc3c(c(O)c21)OCO3 (stereo unspecified)	90.7*	67.9*	94.3*	96.3*	97.5*	25.2*	84.0*
CC1CC(C)CC(C)C(O)C(C#N)=CC=CCC(C2CCCC2C(=O)O)OC(=O)CC(O)C(C)C1 (stereo unspecified)	83.5*	75.7*	93.6*	94.2*	98.4*	23.1*	79.9*
COC(=O)C1=C(c2cc3ccccc3o2)C[C@@H]2CC[C@H]1N2C(=O)NCc1ccc(C(F)(F)F)cc1	-22.3	-1.2	-0.4	-28.6	7.6	/	/
COc1ccc(CC2=NCCc3cc(OC)c(OC)cc32)cc1OC	-6.2	-11.3	-4.0	16.0	-9.7	/	/
CC(=O)OC1CC(OC2C(O)CC(OC3C(O)CC(OC4CCC5(C)C(CCC6C5CC(O)C5(C)C(C7=CC(=O)OC7)CCC65O)C4)OC3C)OC2C)OC(C)C1OC1OC(CO)C(O)C(O)C1O (stereo unspecified)	78.7*	61.2*	90.2*	87.0*	102.6*	51.6*	76.3*
